Structures are written as SMILES. Values without a mark were called inactive. Active and inactive are the calls of the source.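 The calls were made as follows: active = cell event count below 40, meaning activity score above 60 where score is 100 minus count; inactive = the rest.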

A short description of the assay: cytotoxicity in LNCaP prostate cells – cell-based, cell event count, single point, cytotoxicity control for prostate differentiation activator project, confirmation (AID 1076).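 Also: counts scatter-gated live cells after medium removal discards detached dead cells.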 As to conditions: LNCaP cell loss, flow cytometry event count, 4 d; at 100 µM; stronger effect = lower value. (Flow cytometry measures light scatter and fluorescence of single cells or particles in a stream.)
For `Cc1ccc(Cl)cc1N1CCN(C(=O)c2cc3c(=O)n(C)c4ccccc4c3n2C)CC1`, the cell event count was 31 (active). The same measure for `O=C(NCCCN1CCN(c2ccc(F)cc2)CC1)c1cccc(N2CCCC2=O)c1`: 206; for `Cc1cc(=O)n2nc(N3CCCC(C(=O)NCc4ccco4)C3)sc2n1` (configuration not stated): 325. The figure for `O=C(NCCCN1CCN(c2ccccc2F)CC1)C1CCC(=O)N1C1CCCCC1` (configuration not stated) is 388; for `CCn1c(=O)cc(OCC(=O)O)c2ccccc21` it is 22. The figure for `O=C1c2ccccc2C(Nc2ccc3c(c2)OCO3)N1Cc1ccc2c(c1)OCO2` (configuration not stated) is 178. `COc1ccc(CCNC(=O)C2CCN(Cc3nc(-c4ccccc4F)oc3C)CC2)cc1OC`: the cell event count was 524. The figure for `CCOc1ccc(OCC)c(NC(=O)C2CCCN(S(=O)(=O)c3c(C)noc3C)C2)c1` (configuration not stated) is 187; for `O=C(NC1CCCC1)C1CCN(S(=O)(=O)c2cccc3cccnc23)CC1` it is 371; for `CCOc1ccc(C(=O)Nc2ccc(Cl)cn2)cc1Cl` it is 41. As for `Cc1oc(-c2ccc(Cl)cc2)nc1CN1CCCC(C(=O)NCc2cccnc2)C1` (configuration not stated), the cell event count was 28. The figure for `N#CC1=C(N)OC2=C(C(=O)CCC2)C1c1ccc(OC(=O)N2CCOCC2)cc1` (configuration not stated) is 293; for `CCOc1nc(-c2ccccc2O)nc2ccccc12` it is 252; for `COc1ccc(C)cc1NC(=O)CCC(=O)Nc1ccc2nc(N3CCN(C)CC3)cc(C)c2c1` it is 19.

In the case of `Cc1ccc(-n2c(SCC(=O)Nc3nccs3)nc3c(c2=O)SCC3)cc1`, the cell event count is 83. Take `CC(C)(O)c1cn(-c2nonc2N)nn1`: the cell event count was 249. The figure for `Cc1nn(Cc2ccc(F)cc2)c(C)c1NC(=O)c1cc(-c2ccc3c(c2)OCO3)on1` is 105; for `O=C(NCCCN1CCN(c2ccccc2F)CC1)C1CCC(=O)N1C1CCCC1` (configuration not stated) it is 60.

As for `Cc1oc(-c2ccccc2F)nc1CN1CCC(C(=O)NCc2cccnc2)CC1`, the cell event count is 290. Take `c1ccc(OCCCn2nnc(-c3cccnc3)n2)cc1`: the cell event count was 123. The same measure for `CN(CC(O)COc1ccc(OCC(O)CN(C)C2CCCCC2)cc1)C1CCCCC1` (configuration not stated): 249; for `c1ccc(N2CCN(c3nnc(Cc4cccnc4)c4ccccc34)CC2)nc1`: 40.

The values above are taken from PubChem BioAssay AID1076 (NMMLSC, 2008).
